# Values joined by “and” are separate entries in the source; they are usually repeats but may differ in a detail not shown here. Equal values may be shown once. Records with an inconclusive call do not appear. Entries that show only a call come without a potency. Active and inactive are the calls of the source. Unless noted, calls come from the whole dose curve; as a rule, active = well fitted curve in the direction sought with a large enough effect; inconclusive = small, poorly fitted or top-dose-only effect, or another doubt; inactive = no such curve, though single readings can be large; an effect the other way counts as inactive or inconclusive.
# Experiments:
# [1] = AP1 Signaling Pathway (AID 357; active = well fitted curve in either direction with a large enough effect, not every such curve was filed as active)
# In short: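 ME-180 cells with beta-lactamase reporter under AP-1 response element, stimulated with EC50 EGF; compounds tested in titration series, 5 h at 37 °C. CCF4 substrate added 2.5 h at room temperature; 460/530 nm emission ratio gave %activity and AC50.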
# [2] = molecular target: Cytochrome P450 1A2 (Homo sapiens) (UniProt P05177); assay: p450-cyp1a2 (AID 410; calls by dose curve)
# In short: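 20nM CYP1A2, 100uM Luciferin-ME (=Km), 100mM KPO4; cpd 10 min RT; +NADPH regen, 60 min RT; stop/detect 20 min; luminescence. Normalized to furafylline 57 uM = full inhibition.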
# [3] = NFAT Signaling Pathway (AID 444; active = well fitted curve in either direction with a large enough effect, not every such curve was filed as active;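 note: carbachol stimulus at about its EC50 of 1 µM final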); conditions: Jurkat NFAT-bla M1, carbachol, beta-lactamase ratio, 5 h; at 38 µM (top of the series)
# In short: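 Read-out: CCF4 FRET ratio (460 nm/530 nm) after 1 h RT dye loading, used for %activity and AC50 from titration series. Cells: Jurkat NFAT-β-lactamase/M1 line, treated with compound plus 1 uM carbachol for 5 h, 37 °C.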
# [4] = Stat Signaling Pathway (AID 446; active = well fitted curve in either direction with a large enough effect, not every such curve was filed as active;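 note: ME-180 cervical cancer cells given 40 pM IL-6 alongside compound; SIE-controlled beta-lactamase reporter measured as 460/530 nm FRET emission ratio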)
# In short: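 Normalization used AC90 stimulation (300 pM IL-6) and AC90 inhibition (125 nM pan-JAK inhibitor at 40 pM IL-6). The underlying signal is SIE-driven beta-lactamase in ME-180 cells after 5 h IL-6 exposure with compound.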
# [5] = molecular target: Glucocorticoid receptor (Homo sapiens) (UniProt P04150); assay: GR-GFP Redistribution (AID 450;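 active = compounds whose dose series gives a full or clear partial fitted curve of increased nuclear translocation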; note: potency is the fitted concentration of half-maximal effect); conditions: U2OS GR-GFP nuclear translocation, laser cytometry, 2 h
# [6] = molecular target: Glucocorticoid receptor (Homo sapiens) (UniProt P04150); assay: GR-EFC Redistribution (AID 451; calls by dose curve; note: potency is the fitted concentration of half-maximal effect); conditions: CHO-K1 GR-EFC translocation, beta-gal luminescence, 2 h
# In short: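 Translocation of GR-ED fusion to nuclear EA restores b-gal, read by luminescence after 1 h room-temperature detection. Engineered CHO-K1 biosensor cells, 1,000/well, exposed 2 h at 37 C to titrations up to 46 uM final.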
# [7] = molecular target: Mitogen-activated protein kinase 10 (Mus musculus) (UniProt Q61831); assay: JNK3 AlphaScreen Assay (AID 530; active = well fitted curve in either direction with a large enough effect, not every such curve was filed as active;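 note: kinase came from lysate of stimulated human HepG2 cells; signal reports phosphorylation of biotinylated GST-cJun 1-79 at Ser73 with 10 µM ATP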)
# In short: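 Kinase buffer: 20 mM Tris-HCl pH 7.6, 10 mM MgCl2, 1 mM DTT, 0.1 mM Na3VO4, 0.01% Tween-20; ATP 10 uM. Substrate biotin-GST-cJun(1-79), enzyme from activated HepG2 lysates. Detection by Ser73 phospho-antibody AlphaScreen.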
# [8] = molecular target: 3',5'-cyclic-AMP phosphodiesterase 4B (Homo sapiens) (UniProt Q07343); assay: qHTS Assay for Inhibitors of PDE-IV (AID 607; active = well fitted activation curve with a large enough effect in the main read-out, with a control signal flat, not every such curve was filed as active)
# In short: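 HEK293 ACTOne cells with CNG channel (1000/well), endogenous PDE4; membrane potential dye, compounds up to 22.9 uM final. Fluorescence Ex 535/Em 590; RO 20-1724 (100 uM final) as reference.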
# [9] = molecular target: Guanine nucleotide-binding protein G(i) subunit alpha-1 (Homo sapiens) (UniProt P63096); assay: qHTS Assay for Inhibitors of RGS12 GoLoco Motif Activity (Green Fluorophore) (AID 879);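 note: negative values mean loss of peptide binding seen as reduced polarization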
# In short: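 A drop in FITC polarization marked displacement of the FITC-tagged RGS12 GoLoco peptide (10 nM) from Gαi1 (50 nM). Compounds were incubated 10 min at room temperature in Tris pH 7.5 buffer containing 150 mM NaCl, 0.1 mM GDP and 0.05% NP40; unlabeled peptide titration served as control.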
# [10] = molecular target: Cytochrome P450 2C9 (Homo sapiens) (UniProt P11712); assay: qHTS Assay for Inhibitors and Substrates of Cytochrome P450 2C9 (AID 883); note: nearly all actives have a fitted effect of over 60% in size
# In short: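 Turnover of Luciferin-H (100uM, KM) by 10nM human CYP2C9 was measured over 60 min at 37C with NADPH regeneration; inhibitors and some substrates reduce luminescence. Data normalized to sulphaphenazole 57uM.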
# [11] = molecular target: Cytochrome P450 2D6 (Homo sapiens) (UniProt P10635); assay: qHTS Assay for Inhibitors and Substrates of Cytochrome P450 2D6 (AID 891);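 note: luciferin methyl ether substrate demethylated by CYP2D6 with NADPH regeneration; nearly all actives have a fitted effect of over 60% in size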
# In short: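 Luminescent read-out of luciferin formed by 5 nM human CYP2D6 demethylating 30 uM Luciferin-ME EGE (Km level) over 60 min at room temperature after NADPH regeneration addition. Data normalized to full inhibition by 1.43 uM quinidine.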
# [12] = molecular target: Cytochrome P450 2C19 (Homo sapiens) (UniProt P33261); assay: qHTS Assay for Inhibitors and Substrates of Cytochrome P450 2C19 (AID 899); note: nearly all actives have a fitted effect of over 60% in size
# In short: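 Reactions contain 5nM enzyme, 10uM Luciferin-H EGE (KM) and 50mM KPO4; compound preincubates 10 min at 37C, NADPH regeneration starts turnover for 60 min. Luminescence after detection reagent gives activity.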
# [13] = molecular target: Muscarinic acetylcholine receptor M1 (Rattus norvegicus) (UniProt P08482); assay: qHTS Assay for Antagonists of Acetylcholine Muscarinic M1 Receptor: Kinetic Measurement of Intracellular Calcium Response (AID 943);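 note: Fluo-4 calcium signal as peak divided by basal fluorescence over 4 min; nearly all actives have a fitted effect of over 75% in size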
# In short: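 Read-out: peak over basal Fluo-4 fluorescence, kinetic at 1 Hz for 4 min after EC80 carbachol (100 nM final). Rat M1-CHO cells, dye loaded 1 h at 37C, compound added 10 min before agonist.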
# [14] = molecular target: Muscarinic acetylcholine receptor M1 (Rattus norvegicus) (UniProt P08482); assay: qHTS Assay for Antagonists of Acetylcholine Muscarinic M1 Receptor: Measurement of IP-One Response (AID 944); note: nearly all actives have a fitted effect of over 75% in size
# In short: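 Read-out: HTRF competition between d2-IP1 and Eu-cryptate anti-IP1 antibody, emission 620 and 665 nm. Stimulus was carbachol, EC80 (200 nM), for 30 min in M1-CHO cells (rat receptor), after 10 min compound pre-treatment.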
# [15] = molecular target: Pyruvate kinase (Leishmania mexicana) (UniProt Q27686); assay: qHTS Validation Assay for Inhibitors of Leishmania Mexicana Pyruvate Kinase (AID 945)
# In short: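 Eight-point qHTS titrations; enzyme 0.2 nM LmPYK (E451W mutant); substrates 0.5 mM PEP, 0.1 mM ADP; 7 mM MgCl2; 1 h room temperature; PKLight luminescence normalized to neutral control.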
# [16] = molecular target: Pyruvate kinase PKM (Homo sapiens) (UniProt P14618); assay: qHTS Assay for Activators of Human Muscle Pyruvate Kinase (AID 954; active = well fitted curve in the direction sought with a large enough effect, not every such curve was filed as active)
# In short: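 Compound pinned into substrate mix (0.5 mM PEP, 0.1 mM ADP), then 0.1 nM PKM2 added; 1 h, RT. Stop/detection luciferase reagent added, luminescence read. Normalized to no-inhibition and no-enzyme or reference-inhibitor controls.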
# [17] = molecular target: Alpha-galactosidase (Coffea arabica) (UniProt Q42656); assay: Counterscreen for Glucocerebrosidase Inhibitors: qHTS Assay for Coffee Bean alpha-Galactosidase at pH 4.5 (AID 957)
# In short: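 Fluorogenic read-out: 4-methylumbelliferone at Ex 365/Em 440 nm after NaOH/glycine stop (pH 10). Enzyme 2 nM, 4-MU-alpha-galactoside 80 uM, citrate buffer pH 4.5, 20 min RT; normalized to no-enzyme and enzyme controls.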
# [18] = molecular target: Alpha-galactosidase A (Homo sapiens) (UniProt P06280); assay: Counterscreen for Glucocerebrosidase Inhibitors: qHTS Assay for Human alpha-Galactosidase at pH 4.5 (AID 992)
# In short: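 Steps: enzyme (2 nM final), then compound across 0.7 nM to 77 uM, then 80 uM fluorogenic galactopyranoside substrate; incubate 20 min at room temperature; quench at pH 10; measure fluorescence at 365/440 nm.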
# [19] = molecular target: alpha-glucosidase (Oryza sativa, rice) (UniProt Q653V4); assay: Counterscreen for Glucocerebrosidase Inhibitors: qHTS Assay for Rice alpha-Glucosidase at pH 5.0 (AID 997)
# In short: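 Endpoint fluorogenic assay at pH 5.0: compounds (0.7 nM to 77 uM) titrated against 4 nM rice enzyme and 400 uM 4-MU-alpha-glucoside for 20 min at room temperature; NaOH/glycine stop, read ex 365/em 440 nm, Hill-fitted AC50.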
# [20] = Validation of Assay for Modulators of Lamin A Splicing (AID 1459; active = well fitted curve in the direction sought with a large enough effect in the signal ratio; the % refers to the signal ratio;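 note: cells exposed to compound for two days before reading; ratio rise marks activators and ratio drop marks inhibitors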)
# In short: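 Dual-reporter HeLa S3 line (lamin A-EGFP minigene, DsRed2) treated with compounds 48 hrs, 0.5% DMSO final. Endpoint: EGFP/DsRed2 total intensity ratio from laser-scanning microplate cytometry.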
# [21] = qHTS Assay for Lipid Storage Modulators (AID 1519; calls by dose curve); conditions: Drosophila S3 cells, BODIPY lipid droplet/cell ratio, laser cytometry, cells loaded with oleic acid
# In short: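 Cells seeded at 5,000 per well were treated with compounds over a concentration series and loaded with oleic acid (400 uM, as added). Lipid droplet fluorescence (488 nm excitation, 500-530 nm channel) was read by laser-scanning cytometry and normalized to 20 uM Triacsin C.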
# [22] = molecular target: DNA repair nuclease/redox regulator APEX1 (Homo sapiens) (UniProt P27695); assay: qHTS Validation Assay for Inhibitors of the Human Apurinic/apyrimidinic Endonuclease 1 (APE1) (AID 1705;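 note: TAMRA fluorescence gain over two minutes as APE1 cuts a quenched THF abasic duplex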)
# In short: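 Substrate: 50 nM final fluorophore/quencher THF-abasic duplex. Enzyme preincubated with compounds 15 min, RT. Progress derived from fluorescence difference, third minus first kinetic read.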
# Sequence of Glucocorticoid receptor (Homo sapiens) (P04150 whole entry, looked up, the tested form may be a part): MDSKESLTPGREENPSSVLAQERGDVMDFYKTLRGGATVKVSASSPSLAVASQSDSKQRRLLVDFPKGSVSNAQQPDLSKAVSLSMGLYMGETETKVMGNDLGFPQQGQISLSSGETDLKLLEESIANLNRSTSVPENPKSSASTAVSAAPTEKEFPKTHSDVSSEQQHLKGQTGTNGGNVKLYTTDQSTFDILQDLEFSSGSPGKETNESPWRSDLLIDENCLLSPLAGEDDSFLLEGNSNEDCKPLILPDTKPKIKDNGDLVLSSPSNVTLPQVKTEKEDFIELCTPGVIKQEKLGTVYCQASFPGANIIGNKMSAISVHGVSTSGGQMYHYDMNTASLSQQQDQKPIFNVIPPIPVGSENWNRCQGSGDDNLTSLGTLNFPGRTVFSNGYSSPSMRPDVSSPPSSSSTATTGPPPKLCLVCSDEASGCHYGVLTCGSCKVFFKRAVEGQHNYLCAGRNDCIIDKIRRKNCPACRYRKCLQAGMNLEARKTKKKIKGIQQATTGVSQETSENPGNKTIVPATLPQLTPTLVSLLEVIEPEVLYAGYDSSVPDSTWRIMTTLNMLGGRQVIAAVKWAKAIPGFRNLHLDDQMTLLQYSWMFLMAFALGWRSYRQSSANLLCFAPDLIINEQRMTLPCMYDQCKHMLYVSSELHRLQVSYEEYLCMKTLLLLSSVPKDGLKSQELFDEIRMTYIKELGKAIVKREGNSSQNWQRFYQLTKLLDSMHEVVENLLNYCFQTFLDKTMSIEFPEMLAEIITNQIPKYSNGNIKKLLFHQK
# Sequence of Muscarinic acetylcholine receptor M1 (Rattus norvegicus) (P08482 whole entry, looked up): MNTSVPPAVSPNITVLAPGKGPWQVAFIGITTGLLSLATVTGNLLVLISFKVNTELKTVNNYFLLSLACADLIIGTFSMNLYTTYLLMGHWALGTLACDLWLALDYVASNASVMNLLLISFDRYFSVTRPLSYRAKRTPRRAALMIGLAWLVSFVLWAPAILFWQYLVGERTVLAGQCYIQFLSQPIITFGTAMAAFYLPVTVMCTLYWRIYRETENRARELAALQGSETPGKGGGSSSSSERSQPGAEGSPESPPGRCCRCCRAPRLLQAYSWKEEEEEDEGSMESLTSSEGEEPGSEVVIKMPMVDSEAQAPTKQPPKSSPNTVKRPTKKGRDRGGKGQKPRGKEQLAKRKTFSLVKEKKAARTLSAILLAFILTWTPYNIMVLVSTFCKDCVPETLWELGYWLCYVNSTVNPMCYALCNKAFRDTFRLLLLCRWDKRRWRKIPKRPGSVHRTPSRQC
# Sequence of Cytochrome P450 1A2 (Homo sapiens) (P05177 whole entry, looked up): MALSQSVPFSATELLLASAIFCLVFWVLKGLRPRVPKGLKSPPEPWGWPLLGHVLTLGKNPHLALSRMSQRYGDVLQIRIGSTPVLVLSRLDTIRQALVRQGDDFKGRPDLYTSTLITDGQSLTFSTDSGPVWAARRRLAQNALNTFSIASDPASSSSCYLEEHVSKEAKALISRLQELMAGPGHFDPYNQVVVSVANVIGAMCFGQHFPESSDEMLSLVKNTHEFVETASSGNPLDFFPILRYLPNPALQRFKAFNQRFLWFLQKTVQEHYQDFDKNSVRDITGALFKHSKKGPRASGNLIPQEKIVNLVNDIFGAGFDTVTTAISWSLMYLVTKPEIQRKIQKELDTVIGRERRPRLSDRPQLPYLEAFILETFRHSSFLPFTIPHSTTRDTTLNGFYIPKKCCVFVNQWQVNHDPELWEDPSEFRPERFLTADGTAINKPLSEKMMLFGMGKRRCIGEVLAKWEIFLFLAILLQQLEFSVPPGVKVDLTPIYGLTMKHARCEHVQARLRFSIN
# Sequence of 3',5'-cyclic-AMP phosphodiesterase 4B (Homo sapiens) (Q07343 whole entry, looked up): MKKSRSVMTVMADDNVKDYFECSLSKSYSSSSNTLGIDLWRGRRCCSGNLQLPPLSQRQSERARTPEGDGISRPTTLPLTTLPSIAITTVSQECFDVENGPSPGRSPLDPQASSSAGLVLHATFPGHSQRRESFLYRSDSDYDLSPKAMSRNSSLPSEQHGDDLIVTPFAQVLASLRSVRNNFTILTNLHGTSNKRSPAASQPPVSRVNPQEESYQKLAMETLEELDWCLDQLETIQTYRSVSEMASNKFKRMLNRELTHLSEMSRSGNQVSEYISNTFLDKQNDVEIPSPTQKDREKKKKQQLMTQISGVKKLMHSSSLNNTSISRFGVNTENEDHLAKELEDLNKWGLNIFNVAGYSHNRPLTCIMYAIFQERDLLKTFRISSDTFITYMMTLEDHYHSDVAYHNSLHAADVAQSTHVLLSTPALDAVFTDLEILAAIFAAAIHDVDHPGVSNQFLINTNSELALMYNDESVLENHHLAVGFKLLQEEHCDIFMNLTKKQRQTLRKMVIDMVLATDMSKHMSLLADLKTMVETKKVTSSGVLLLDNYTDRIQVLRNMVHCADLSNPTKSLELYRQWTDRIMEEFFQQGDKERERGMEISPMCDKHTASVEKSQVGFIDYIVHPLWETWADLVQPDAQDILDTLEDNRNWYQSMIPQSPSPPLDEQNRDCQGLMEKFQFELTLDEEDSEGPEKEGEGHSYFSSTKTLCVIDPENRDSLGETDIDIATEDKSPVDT
# Sequence of Alpha-galactosidase (Coffea arabica) (Q42656 whole entry, looked up): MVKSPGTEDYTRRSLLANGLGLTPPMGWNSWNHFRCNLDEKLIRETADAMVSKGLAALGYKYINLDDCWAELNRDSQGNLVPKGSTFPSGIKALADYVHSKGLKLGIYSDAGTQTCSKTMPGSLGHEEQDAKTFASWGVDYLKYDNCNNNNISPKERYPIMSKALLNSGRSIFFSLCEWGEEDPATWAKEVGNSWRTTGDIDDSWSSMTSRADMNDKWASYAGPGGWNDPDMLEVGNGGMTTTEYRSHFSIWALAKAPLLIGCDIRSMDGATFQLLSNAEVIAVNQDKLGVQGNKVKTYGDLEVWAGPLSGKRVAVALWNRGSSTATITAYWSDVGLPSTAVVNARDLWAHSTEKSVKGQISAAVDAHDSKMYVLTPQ
# Sequence of Cytochrome P450 2C9 (Homo sapiens) (P11712 whole entry, looked up): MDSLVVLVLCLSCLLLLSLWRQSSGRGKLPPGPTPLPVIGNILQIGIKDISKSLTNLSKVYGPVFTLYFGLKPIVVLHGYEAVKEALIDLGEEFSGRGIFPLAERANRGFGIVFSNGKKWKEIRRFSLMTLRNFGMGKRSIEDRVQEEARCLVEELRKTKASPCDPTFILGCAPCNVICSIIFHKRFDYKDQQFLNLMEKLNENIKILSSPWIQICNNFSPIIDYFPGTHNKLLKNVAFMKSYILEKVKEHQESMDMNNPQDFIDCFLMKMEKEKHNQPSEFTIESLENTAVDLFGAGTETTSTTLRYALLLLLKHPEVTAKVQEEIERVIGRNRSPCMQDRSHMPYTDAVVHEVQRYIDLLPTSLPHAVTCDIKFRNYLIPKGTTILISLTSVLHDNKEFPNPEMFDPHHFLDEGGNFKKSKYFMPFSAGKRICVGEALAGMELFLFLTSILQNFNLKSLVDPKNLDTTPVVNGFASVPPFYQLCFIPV
# Sequence of Alpha-galactosidase A (Homo sapiens) (P06280 whole entry, looked up): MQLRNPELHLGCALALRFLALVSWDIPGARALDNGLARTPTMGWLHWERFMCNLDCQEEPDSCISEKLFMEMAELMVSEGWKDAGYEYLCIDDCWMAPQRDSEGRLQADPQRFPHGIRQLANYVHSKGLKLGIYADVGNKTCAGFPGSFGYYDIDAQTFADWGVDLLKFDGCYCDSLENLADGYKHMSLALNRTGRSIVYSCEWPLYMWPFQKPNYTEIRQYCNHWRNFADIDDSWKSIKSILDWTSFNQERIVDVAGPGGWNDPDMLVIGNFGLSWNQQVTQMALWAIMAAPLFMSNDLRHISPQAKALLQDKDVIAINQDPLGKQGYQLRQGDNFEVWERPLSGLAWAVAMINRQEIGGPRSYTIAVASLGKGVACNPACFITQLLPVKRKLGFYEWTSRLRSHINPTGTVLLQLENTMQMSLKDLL
# Sequence of Guanine nucleotide-binding protein G(i) subunit alpha-1 (Homo sapiens) (P63096 whole entry, looked up): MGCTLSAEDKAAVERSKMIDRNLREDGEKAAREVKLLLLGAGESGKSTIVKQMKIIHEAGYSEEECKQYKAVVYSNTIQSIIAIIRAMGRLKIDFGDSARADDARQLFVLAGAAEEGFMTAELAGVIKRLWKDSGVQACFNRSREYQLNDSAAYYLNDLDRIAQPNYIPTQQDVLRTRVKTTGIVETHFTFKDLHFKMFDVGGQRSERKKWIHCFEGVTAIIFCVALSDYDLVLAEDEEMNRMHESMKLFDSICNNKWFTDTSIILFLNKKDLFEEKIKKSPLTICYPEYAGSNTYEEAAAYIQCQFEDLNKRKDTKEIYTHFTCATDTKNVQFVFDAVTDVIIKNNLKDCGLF
# Sequence of Pyruvate kinase PKM (Homo sapiens) (P14618 whole entry, looked up): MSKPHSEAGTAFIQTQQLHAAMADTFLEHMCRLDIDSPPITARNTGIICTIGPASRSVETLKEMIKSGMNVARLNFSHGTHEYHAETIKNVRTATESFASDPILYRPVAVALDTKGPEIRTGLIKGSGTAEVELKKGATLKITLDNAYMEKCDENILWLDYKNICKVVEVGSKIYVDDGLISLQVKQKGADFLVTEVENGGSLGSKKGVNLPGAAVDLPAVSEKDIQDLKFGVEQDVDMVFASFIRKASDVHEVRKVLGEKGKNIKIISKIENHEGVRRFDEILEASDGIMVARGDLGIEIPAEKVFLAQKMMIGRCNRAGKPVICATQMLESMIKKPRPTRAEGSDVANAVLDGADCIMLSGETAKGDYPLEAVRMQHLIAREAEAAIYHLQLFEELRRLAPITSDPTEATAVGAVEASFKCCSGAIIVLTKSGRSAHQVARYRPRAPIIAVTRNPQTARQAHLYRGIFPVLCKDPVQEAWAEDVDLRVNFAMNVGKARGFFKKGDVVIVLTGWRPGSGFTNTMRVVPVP
# Sequence of DNA repair nuclease/redox regulator APEX1 (Homo sapiens) (P27695 whole entry, looked up): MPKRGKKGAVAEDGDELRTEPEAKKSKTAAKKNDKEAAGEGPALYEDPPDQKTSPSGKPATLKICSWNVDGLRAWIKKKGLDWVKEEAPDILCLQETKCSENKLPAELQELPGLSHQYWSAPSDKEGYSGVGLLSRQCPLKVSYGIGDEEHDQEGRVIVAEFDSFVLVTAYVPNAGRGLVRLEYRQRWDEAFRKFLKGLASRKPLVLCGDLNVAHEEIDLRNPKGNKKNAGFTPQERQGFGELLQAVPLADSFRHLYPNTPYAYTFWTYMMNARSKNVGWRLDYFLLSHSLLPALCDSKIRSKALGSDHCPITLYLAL
smiles,measurement,setting,value
N[C@H](CCCCCP(=O)(O)O)C(=O)O,outcome,[1],inactive
same,Potency,[2],inactive
same,"activity change, negative = inhibition",[3],7.92% (inactive) and -0.366% (inactive)
same,outcome,[4],inactive
same,Potency,[5],> 46 µM (inactive)
same,Potency,[6],> 46 µM (inactive)
same,outcome,[7],inactive
same,Potency,[8],inactive
same,outcome,[9],inactive
same,Potency,[10],inactive
same,Potency,[11],inactive
same,Potency,[12],inactive
same,Potency,[13],inactive
same,Potency,[14],inactive
same,outcome,[15],inactive
same,outcome,[16],inactive
same,outcome,[17],inactive
same,outcome,[18],inactive
same,outcome,[19],inactive
same,outcome,[20],inactive
same,"activity change, negative = inhibition",[21]; at 57.5 µM (top of the series),-3.15% (inactive)
same,max response,[21]; measured here: cell count channel max response,-11.8%
same,max response,[21]; measured here: lipid channel max response,-15.1%
same,Potency,[22],inactive

# Reference: PubChem BioAssay (NCATS)
